We go through 40 compounds from PubChem BioAssay (NCATS).

Each structure is given as a SMILES string. Several values for one entry are separate records, joined by “and”; a condition that tells them apart may be missing. Equal values may be shown once. Results filed as inconclusive are left out. A call without a number means that no potency is given here. Where a structure was tested more than once in an assay, its records may differ in their call. Activity calls are given as the source filed them. Calls follow the shape of the full dose curve.
Potency is read from the fitted curve at half-maximal effect.

The target in this assay is Cytochrome P450 1A2 (Homo sapiens) (UniProt P05177). As to the kind of experiment: p450-cyp1a2 (AID 410). The following applies: recombinant CYP1A2, luciferin-ME demethylation, luminescence; series mostly up to 25.6 µM. As for the experimental part: The P450 gene superfamily is involved in metabolism and the clearance of xenobiotics. This assay used human CYP1A2 to measure the demethylation of luciferin 6' methyl ether (Luciferin-ME; Promega-Glo) to luciferin. The luciferin is then measured by luminescence after the addition of a luciferase detection regeant. Luciferin-ME concentration in the assay was equal to its Km for CYP1A2.
Chain of Cytochrome P450 1A2 (Homo sapiens) (P05177 whole entry, looked up): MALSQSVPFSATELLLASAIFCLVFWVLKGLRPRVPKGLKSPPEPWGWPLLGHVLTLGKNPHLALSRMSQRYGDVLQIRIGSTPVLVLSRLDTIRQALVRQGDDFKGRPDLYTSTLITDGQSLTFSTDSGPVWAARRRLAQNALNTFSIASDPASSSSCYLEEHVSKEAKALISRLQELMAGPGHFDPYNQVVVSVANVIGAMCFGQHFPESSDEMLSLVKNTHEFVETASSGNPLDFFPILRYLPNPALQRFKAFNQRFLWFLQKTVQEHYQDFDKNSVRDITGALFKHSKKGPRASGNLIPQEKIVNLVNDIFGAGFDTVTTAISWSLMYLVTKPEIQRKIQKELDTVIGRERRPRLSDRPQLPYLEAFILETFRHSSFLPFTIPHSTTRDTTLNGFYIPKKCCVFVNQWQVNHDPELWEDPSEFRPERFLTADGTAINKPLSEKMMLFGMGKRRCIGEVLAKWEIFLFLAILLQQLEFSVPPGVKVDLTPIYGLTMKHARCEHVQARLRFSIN
NCGC Assay Protocol Summary:
Two uL of enzyme and substrate mix (final concentrations: 20nM CYP1A2, 100uM Luciferin-ME, 100mM KPO4) were dispensed into a white, solid bottom 1536-well microtiter plate. 23nL of compound was transferred by a pin tool. The plate was incubated at room temperature for 10 min. Two uL of an NADPH regeneration solution (Promega supplied reagent) was dispensed and the reaction was allowed to continue for 60 min at room temperature. Then the reaction was stopped by reconstituted detection reagent. After another 20 min of incubation the plate was read on the ViewLux (Perkin Elmer) at 60 sec exposure and 2x2 binning. This protocol was carried out with Promega-Glo reagents and further information can be found at http://www.promega.com/tbs/tb325/tb325.pdf. Data were normalized to the to AC100 inhibition (57 uM furafylline).
As to `CC(=O)O[C@H]1CC[C@@]2(C)C(=CC[C@@H]3[C@H]2CC[C@]2(C)C(=O)CC[C@H]32)C1`, the Potency entry was “inactive”. Still for that read-out and setting: then `CS(=O)(=O)N1CCC2(CC1)CN(Cc1ccncc1)C2`, with “inactive”; and `COC1=C[C@H]2C3=C([C@H]2C1=O)[C@H](NC(C)=O)CCc1cc(OC)c(OC)c(OC)c13`, with “inactive”; and `N#Cc1cccc(NC(=O)N2CC3(CCN(C(=O)Oc4ccccc4)CC3)C2)c1`, with 15.8 µM (active).

On to `CC1=C2[C@@H]3OC(=O)[C@@H](C)[C@@H]3CC[C@]2(C)C=CC1=O`, for which the Potency was 10 µM (active).

For `CC[C@H]1CN2CC[C@@H]1C[C@H]2[C@@H](O)c1ccnc2ccc(OC)cc12`, the Potency result was “inactive”. In the case of `COc1ccc(NC(=O)N2CCCC3(CCN(C(=O)Oc4ccccc4)CC3)C2)cc1`, the Potency is 12.6 µM (active). The same measure, in the same setting: under `O=C(Oc1ccccc1)N1CCC[C@@]2(CCN(Cc3ccccc3)C2)C1` stands 15.8 µM (active). Still for that read-out and setting: then `C[C@H](NC(C)(C)C)C(=O)c1cccc(Cl)c1`, with “inactive”; and `O=C(Oc1ccccc1)N1CCC2(CCCN(C(c3ccccc3)c3ccccc3)C2)CC1`, with “inactive”. The same measure, in the same setting: under `C[C@@]12CCC(=O)C=C1C=C[C@H]1[C@H]3CC[C@](O)(CCC(=O)O)[C@]3(C)CC[C@@H]12` stands “inactive”. Consider `COc1ccc2c(c1O)-c1c(OC)c(OC)cc3c1[C@H](C2)N(C)CC3`, for which the Potency was 10 µM (active).

As to `CCN1C[C@@]2(COC)CC[C@H](OC)[C@]34[C@@H]1[C@]1(OCO[C@@]15C[C@@H](OC)C1C[C@H]3[C@H]5[C@@H]1OC)[C@H](O)[C@@H]24`, the Potency entry was “inactive”. The same measure, in the same setting: then `CC(C)NC(=O)N1CCC2(CC1)CCN(C(=O)Oc1ccccc1)CC2`, with “inactive”; and `c1csc(CN2CC3(CCNCC3)C2)n1`, with “inactive”; and `O=C1C=C2C=C[C@H]3C[C@@]2(O1)[C@H]1CCCCN31`, with “inactive”. Same read-out and setting: then `C[N+]1=Cc2cc3c(cc2CC1)OCO3`, with “inactive”; and `CO[C@@H](C)[C@](O)(C(=O)OCC1=CCN2CC[C@@H](O)[C@H]12)C(C)C`, with “inactive”; and `CC[C@]1(c2cccc(O)c2)CCCCN(C)C1`, with “inactive”. Same read-out and setting: under `C[C@H]1CC[C@@]2(NC1)O[C@@H]1C[C@H]3[C@@H]4CC=C5C[C@@H](O)CC[C@]5(C)[C@@H]4CC[C@]3(C)[C@@H]1[C@@H]2C` stands “inactive”. Take `C/C=C1\C[C@H](C)[C@@](O)(CO)C(=O)OCC2=CCN3CC[C@@H](OC1=O)[C@@H]23`: the Potency entry was “inactive”. On the same count and under the same terms, then `c1ccc(CN2CCC3(CCNCC3)CC2)cc1`, with “inactive”.

`CC(C)CN1CC[C@@]2(CCCN(C(=O)Oc3ccccc3)C2)C1`: the Potency is 15.8 µM (active). Consider `c1ccc(N2CCC3(CCNCC3)CC2)nc1`, for which the Potency result was “inactive”. The same measure, in the same setting: under `O=C(Oc1ccccc1)N1CCC[C@@]2(CCN(C(c3ccccc3)c3ccccc3)C2)C1` stands 25.1 µM (active); under `C=C1[C@@H]2CC[C@H]3[C@@]4(C)C[C@@H](O[C@@H]5O[C@H](CO)[C@H](OS(=O)(=O)O)[C@@H](OS(=O)(=O)O)[C@@H]5OC(=O)CC(C)C)C[C@@H](C(=O)O)[C@H]4CC[C@@]3(C2)[C@H]1O`, “inactive”. As for `CC(C)c1ccc(C(c2c(O)c3ccccc3oc2=O)c2c(O)c3ccccc3oc2=O)cc1`, the activity change, negative = inhibition is -18.8% [at 2.29 µM] (inactive). Regarding `COc1cc2c(cc1O)C[C@H]1c3c(cc(OC)c(O)c3-2)CCN1C`, the Potency was 10 µM (active). Still for that read-out and setting: then `C[C@@H]1O[C@H](O[C@@H]2CC[C@@]3(C=O)[C@H]4CC[C@@]5(C)[C@@H](C6=CC(=O)OC6)CC[C@@]5(O)[C@@H]4CC[C@]3(O)C2)C[C@H](O)[C@@H]1O`, with “inactive”; and `O=C(OC1CCN(CCCl)CC1)C(c1ccccc1)c1ccccc1`, with 12.6 µM (active). Same read-out and setting: then `CCN1C[C@]2(C)CC[C@H](O)[C@@]34[C@@H]5CC6[C@@H](OC)C[C@@](O)([C@@H]5[C@@H]6O)[C@H](C[C@@H]23)[C@H]14`, with “inactive”; and `CCN(CC)C(=O)N[C@@H]1C[C@H]2c3cccc4[nH]cc(c34)C[C@@H]2N(C)C1`, with “inactive”; and `COc1ccc(C[C@H]2c3cc(OC)c(OC)cc3CCN2C)cc1OC`, with “inactive”. Regarding `O=C(Nc1ccccc1)N1CC[C@@]2(CCCN(C(=O)Oc3ccccc3)C2)C1`, the Potency is 15.8 µM (active). Still for that read-out and setting: under `c1csc(CN2CCC3(CCNCC3)CC2)n1` stands “inactive”; under `COc1cc2c(cc1OC)[C@H](C)NCC2`, “inactive and 20 µM (active)”.

Regarding `O=C(Oc1ccccc1)N1CCC2(CCCN(Cc3nccs3)C2)CC1`, the Potency entry is “inactive”. The same measure, in the same setting: then `c1cc(CN2CCCC3(CCNCC3)C2)ccn1`, with “inactive”; and `c1cc(CN2CC3(CCNCC3)C2)ccn1`, with “inactive”; and `CC(C)c1c(CN(C)[C@@H](C)Cc2ccccc2)n(C)n(-c2ccccc2)c1=O`, with “inactive”.
